# Source: PubChem (several laboratories)
# esBAF inh: blocks esBAF chromatin remodeling in mouse ES cells; Bmi1-luciferase knock-in reporter, 24 h; 100% = twice the neutral-well signal; reporter increase, % at 12.5 µM; hit rate 2% among 350,000; AID 602393; in the data active = activation above about 40%; inconclusive = no clear call, values can overlap the other calls;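 note: 0% = median of the plate's neutral control wells and 100% = double that signal; a rise in the Bmi1 reporter signal indicates esBAF inhibition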
# Wnt act: activates Wnt/beta-catenin signaling in a reporter cell assay | hit rate 1.2% among 300,000 | activator, plate reader | activation, % at 9.35 µM | AID 743398; in the data active = activation above about 30%, passing the limit was not always enough; inconclusive = no clear call, values can overlap the other calls;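 note: 0% = neutral control wells and 100% = positive control wells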
# C2C12 statin: suppression of simvastatin myotoxicity. C2C12 myotubes + simvastatin, ATP luminescence, 48 h; scaled: DMSO 0, geranylgeraniol control 100. rescue of ATP level, % at 7.49 µM. hit rate 0.78% among 330,000. AID 602340;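 active = mean ATP rescue above about 67%, or every replicate alone reaching that limit, limit read from the data, passing the limit was not always enough; inconclusive = no clear call, values can overlap the other calls; inactive = mean under the limit and some replicate under it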;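 note: myotubes were challenged with 10 µM simvastatin during compound exposure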
# MITF TRPM1 HTS: activators of MITF-driven TRPM1 promoter activity in SK-MEL-5 cells; SK-MEL-5 TRPM1-promoter luciferase, 24 h; % of positive control, neutral wells = 0; activation, % at 12.5 µM; hit rate 0.75% among 300,000; AID 588334;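 active = mean activation of at least 80% with every replicate also reaching 80%; inconclusive = mean reaches 80% but some replicate falls short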;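 note: 0% = neutral control wells and 100% = parthenolide positive control wells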
# GAA850 FXN act: frataxin GAA850 promoter activation; HEK293 lucGAA850 FXN promoter luciferase reporter, 24 h; percent of 10 µM SAHA response; activation, % at 6 µM; hit rate 0.56% among 360,000;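 active = activation above the average of all compounds screened plus 3 SD, cutoff fixed separately per campaign, cut at about 7.5% in these data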;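 note: 0% = DMSO wells and 100% = 10 µM SAHA wells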
# Starred values were filed as active, the others as inactive; ? = inconclusive; . = no result given; ! = not active in a repeat. Sampled rows, rich in hits. Any-hit rate of the full collection: about 3.3%.
SMILES,esBAF inh,Wnt act,C2C12 statin,MITF TRPM1 HTS,GAA850 FXN act
O=C(CN(C(=O)c1cc2c(s1)CCC2)C1CCCC1)NCc1cccs1,-1.1,50.2*,30.3,-4.8,2.9
O=C(C[C@H]1CC[C@@H]2[C@H](COC[C@H](O)CN2C(=O)Nc2ccc(F)cc2)O1)NCCc1ccccc1,-0.7,.,-9.1,.,.
C=CCNC(=S)NNc1nc2c(c(=O)[nH]1)C1(CCCC1)Cc1ccccc1-2,.,51.9*,.,-0.3,-0.6
COc1ccc2c(c1)Cc1sc(NC(=O)c3ccco3)nc1-2,46.0*,.,17.1,65.4,4.2
CC(C)c1cn(CC[C@@H]2CC[C@H](NS(=O)(=O)Cc3ccccc3)[C@@H](CO)O2)nn1,-2.3,.,-3.1,.,.
Cc1ccc(NC(=O)C2CCN(C(=O)[C@@H]3Cc4ccccc4CN3)CC2)cc1,54.4*,6.7,0.1,37.1,2.1
O=C(C[C@H]1CC[C@H]2[C@@H](COC[C@@H](O)CN2Cc2ccc(Oc3ccccc3)cc2)O1)N1CCCCC1,6.6,.,?,.,.
C[C@@H]1CCCCO[C@H](CN(C)S(=O)(=O)c2ccccc2)[C@H](C)CN([C@@H](C)CO)C(=O)c2cc(NC(=O)Cc3ccccc3)ccc2O1,5.9,.,.,.,.
COc1ccc(NC(=O)Nc2cccc3c2O[C@@H](CN(C)CC2CCCCC2)[C@H](C)CN([C@@H](C)CO)C3=O)cc1,0.3,.,16.6,.,.
O=P(NC1CCCCC1)(c1ccccc1)c1ccccc1,0.2,-3.2,2.9,13.6,0.3
Cc1ccc(NC(=O)Nc2cccc(C)n2)cc1,4.3,40.2*,-3.2,75.6,6.9
O=C(NC(=S)Nc1cccc(Cl)c1N1CCCCC1)c1ccco1,.,0.1,.,-10.7,3.2
Cc1ccc(O)c(NC(=O)c2cc(-c3ccccc3)on2)c1,75.9*,-4.9,43.9,59.9,6.1
Cc1ccc(S(=O)(=O)Nc2ccc3c(c2)C(=O)N([C@@H](C)CO)C[C@@H](C)[C@H](CN(C)C(=O)c2ccncc2)OCCCC[C@H](C)O3)cc1,-0.7,.,17.6,.,.
CCN(Cc1cnn(C)c1)C(=O)c1cc(COc2cc(C)c(Cl)c(C)c2)on1,21.6,8.6,15.0,32.1,0.4
CN(/N=C/c1ccc(Cl)cc1Cl)c1ncc(Cl)cc1C(F)(F)F,5.2,11.2,11.1,-10.0,-0.4
CCCC(=O)Nc1ccc2c(c1)OC[C@H](C)N(C(=O)c1ccncc1)C[C@@H](C)[C@@H](OC)CN(C)C2=O,-3.2,.,-1.6,.,.
COc1ccc(S(=O)(=O)N(C)C[C@@H]2OCCCC[C@H](C)Oc3ccc(NC(=O)Nc4c(C)noc4C)cc3C(=O)N([C@@H](C)CO)C[C@H]2C)cc1,-2.5,.,?,.,.
Nc1nc2c(s1)C(=O)CCC2,-6.1,.,90.5*,6.5,-1.1
O=C(NCCc1ccccc1)c1ccc(NC(=O)c2cccnc2)cc1,14.7,-2.0,-19.4,-7.4,0.9
Cc1ccc(SCn2nnc3ccccc3c2=O)c(C)c1,.,27.3,.,109.9*,6.5
C[C@@H]1CN([C@@H](C)CO)C(=O)c2cc(NC(=O)Nc3ccccc3)ccc2O[C@@H](C)CCCCO[C@@H]1CN(C)C(=O)C1CCCCC1,-3.9,.,.,.,.
S=C1c2ccccc2CN1c1ccccc1,29.0,8.6,0.1,47.0,5.1
COc1ccc(C2=NN(CN3C(=O)C(=O)c4ccccc43)C(c3ccc(OC)cc3)C2)cc1 (stereo not given),.,54.0*,.,56.1,4.8
O=C(NCc1ccccn1)Nc1ccc2c(c1)OCO2,51.5*,17.0,-14.2,18.1,4.4
SMILES,esBAF inh,Wnt act,C2C12 statin,MITF TRPM1 HTS,GAA850 FXN act
Fc1ccc(CNc2ccccn2)cc1,9.4,2.0,-4.9,4.3,2.1
Cc1noc(C)c1NC(=O)Nc1cccc2c1O[C@H](CN(C)S(=O)(=O)c1ccc(F)cc1)[C@@H](C)CN([C@H](C)CO)C2=O,3.5,0.7,81.2*!,-0.1,1.6
Cn1cnc(S(=O)(=O)N2CCCC(c3cc(C(=O)Nc4ccc(F)c(Cl)c4)no3)C2)c1 (stereo not given),53.3*,-0.2,-4.5,.,1.4
COc1ccc2nc(NC(=S)NC(=O)c3ccco3)sc2c1,.,21.6,.,73.0,5.7
c1ccc2nc(-c3ccc(N4CCOCC4)cc3)ccc2c1,-73.3,.,-19.1,.,-4.2
COc1ccc(OCC(O)CN2C(=O)NC(C)(C)C2=O)cc1 (stereo not given),-1.9,-2.1,121.0*,0.5,2.1
O=C(C[C@H]1CC[C@@H]2[C@H](COC[C@H](O)CN2C(=O)Nc2ccc(Cl)c(Cl)c2)O1)NCc1ccccc1,-3.7,.,-12.2,.,.
O=C(NNC(=O)c1ccncc1)Nc1ccc(N=Nc2ccccc2)cc1,.,10.6,100.1*,41.1,3.6
Cc1ccc(OCc2cc(C(=O)N(C)Cc3cnn(C)c3)no2)cc1C,45.7*,-0.9,5.6,.,1.4
O=C(O)c1ccc(NCc2cccnc2)cc1,97.3*,45.9*,-22.5,-11.8,0.2
COc1ccc2cc(-c3ccccc3)ncc2c1,1.8,32.0*,-11.6,39.6,4.5
O=c1nc2sc3ccccc3n2c(=O)n1-c1ccc(Cl)cc1,45.6*,13.3,.,114.4*,2.1
Cc1cc(NC(=O)c2cc(C3CC3)on2)no1,48.6*,0.9,-5.6,.,3.2
COc1ccc(-c2cc(C(=O)Nc3ccccc3)on2)cc1,.,13.2,.,100.7*,-0.4
O=C(O)c1ccc(C(=O)c2ccc3c(c2)C(=O)N(Cc2ccco2)C3=O)cc1,3.1,.,110.1*,.,2.2
COc1ccc(NC(=O)CCCC(=O)c2ccccc2)cc1OC,0.8,4.8,10.7,.,0.3
CC(C)(C)NC(=O)c1ccc2nccnc2c1,2.0,.,-1.6,.,3.3
Cc1ccc(Oc2nc3c(c(=O)n(C)c(=O)n3C)n2C)cc1C,.,-2.1,.,22.6,-0.8
O=C(NCCc1ccccc1)[C@H]1N[C@H]2c3ccc(-c4ccccc4)c(=O)n3C[C@H]2[C@@H]1CO,-1.3,.,-10.7,.,.
COc1ccccc1Nc1nc(-c2cccc([N+](=O)[O-])c2)cs1,.,26.9,.,.,3.4
Cc1ccc(CC(=S)N2CCOCC2)cc1,-1.5,-2.0,124.4*,-3.0,0.7
COc1cccc(NC(=S)Nc2cc(C)cc(C)n2)c1,?,54.4*,-4.5,.,6.7
Cc1[nH]c2ccccc2c1/C=N/Nc1nc2ccccc2[nH]1,.,97.7*,.,.,4.4
COc1cccc(NC(=O)Nc2ccc(CC(=O)O)cc2)c1,-4.0,-1.5,1.6,-5.2,-1.4
COc1ccccc1C(=O)Nc1ccc2c(c1)C(=O)N(C)C[C@H](OC)[C@@H](C)CN[C@@H](C)CO2,13.8,.,37.1,.,.
CCCCOc1ccc(C(=O)Nc2ccc3c(c2)OCO3)cc1,42.4*,35.0*,-5.5,70.6,3.2
CO[C@@H]1CN(C)C(=O)c2cc(NC(=O)NC3CCCCC3)ccc2OC[C@H](C)N(C)C[C@H]1C,1.4,.,3.4,.,.
Cc1ccc(-c2nc(NCc3ccco3)n(C(=O)c3ccco3)n2)cc1,59.7*,14.9,8.9,59.6,4.0
O=C(C[C@@H]1C=C[C@H](NC(=O)C2CC2)[C@H](CO)O1)Nc1ccccc1,-0.3,.,2.0,.,.
